# Reference: PubChem BioAssay (NCATS)
# A number with no mark means an inactive call. Results filed as inconclusive are left out. Entries that show only a call come without a potency. Active and inactive are the calls of the source. Unless noted, calls come from the whole dose curve; as a rule, active = well fitted curve in the direction sought with a large enough effect; inconclusive = small, poorly fitted or top-dose-only effect, or another doubt; inactive = no such curve, though single readings can be large; an effect the other way counts as inactive or inconclusive.
# Legend:
# [1] = biological target: Cytochrome P450 1A2 (Homo sapiens) (UniProt P05177); experiment: p450-cyp1a2 (AID 410; calls by dose curve; note: potency is the fitted concentration of half-maximal effect)
# In short: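 Luminescent demethylation readout: Luciferin-ME (100uM, equal to Km) turned over by 20nM CYP1A2 for 60 min at room temperature after NADPH regeneration addition, following 10 min compound preincubation. Normalization used 57 uM furafylline as full inhibition.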
# [2] = biological target: Glucocorticoid receptor (Homo sapiens) (UniProt P04150); experiment: GR-GFP Redistribution (AID 450;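 active = compounds whose dose series gives a full or clear partial fitted curve of increased nuclear translocation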; note: potency is the fitted concentration of half-maximal effect)
# [3] = biological target: Glucocorticoid receptor (Homo sapiens) (UniProt P04150); experiment: GR-EFC Redistribution (AID 451; calls by dose curve; note: potency is the fitted concentration of half-maximal effect); details: CHO-K1 GR-EFC translocation, beta-gal luminescence, 2 h
# In short: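 CHO-K1 cells stably expressing nuclear-localized β-gal enzyme acceptor and GR fused C-terminally to the enzyme donor fragment; ligand-driven nuclear translocation restores β-gal by complementation. Compounds titrated up to 46 uM final, 2 h at 37 °C; luminescence read.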
# [4] = biological target: Mitogen-activated protein kinase 10 (Mus musculus) (UniProt Q61831); experiment: JNK3 AlphaScreen Assay (AID 530; active = well fitted curve in either direction with a large enough effect, not every such curve was filed as active;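 note: kinase came from lysate of stimulated human HepG2 cells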; note: potency is the fitted concentration of half-maximal effect)
# In short: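 Phosphorylation of biotinylated GST-cJun(1-79) at Ser73 is measured by AlphaScreen proximity luminescence. Enzyme is JNK3 in HepG2 lysates activated with interleukin-1beta and tumor necrosis factor alpha; ATP is 10 uM final.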
# [5] = biological target: 3',5'-cyclic-AMP phosphodiesterase 4B (Homo sapiens) (UniProt Q07343); experiment: qHTS Assay for Inhibitors of PDE-IV (AID 607; active = well fitted activation curve with a large enough effect in the main read-out, with a control signal flat, not every such curve was filed as active)
# In short: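 Live HEK293 cells with a modified cyclic nucleotide-gated (CNG) channel report intracellular cAMP via membrane-potential dye fluorescence (ex 535/em 590 nm). Endogenous PDE-IV was targeted. Compounds were tested at up to 22.9 uM final; RO 20-1724 100 uM served as control.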
# [6] = biological target: Cytochrome P450 2C9 (Homo sapiens) (UniProt P11712); experiment: qHTS Assay for Inhibitors and Substrates of Cytochrome P450 2C9 (AID 883); note: nearly all actives have a fitted effect of over 60% in size; note: potency is the fitted concentration of half-maximal effect
# In short: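 A luminogenic readout tracked human CYP2C9 (10nM) converting deoxyluciferin (100uM, at KM) in 25mM KPO4 during 60 min at 37C with regenerated NADPH. Values normalized to 57uM sulphaphenazole as complete inhibition.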
# [7] = biological target: Cytochrome P450 2D6 (Homo sapiens) (UniProt P10635); experiment: qHTS Assay for Inhibitors and Substrates of Cytochrome P450 2D6 (AID 891); note: nearly all actives have a fitted effect of over 60% in size; note: potency is the fitted concentration of half-maximal effect
# In short: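 Luminescent read-out of luciferin formed by 5 nM human CYP2D6 demethylating 30 uM Luciferin-ME EGE (Km level) over 60 min at room temperature after NADPH regeneration addition. Data normalized to full inhibition by 1.43 uM quinidine.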
# [8] = biological target: Cytochrome P450 2C19 (Homo sapiens) (UniProt P33261); experiment: qHTS Assay for Inhibitors and Substrates of Cytochrome P450 2C19 (AID 899); note: nearly all actives have a fitted effect of over 60% in size; note: potency is the fitted concentration of half-maximal effect
# In short: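 NADPH-dependent conversion of Luciferin-H EGE (10uM, at KM) by 5nM enzyme in 50mM KPO4, 60 min at 37C following 10 min compound preincubation. Stopped with luciferin detection buffer; luminescence read after 20 min.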
# [9] = biological target: Cytochrome P450 3A4 (Homo sapiens) (UniProt P08684); experiment: qHTS Assay for Inhibitors and Substrates of Cytochrome P450 3A4 (AID 884); note: nearly all actives have a fitted effect of over 50% in size; note: potency is the fitted concentration of half-maximal effect
# In short: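 Luminescent readout of luciferin produced by CYP3A4 (20 nM) dealkylation of Luciferin-PPXE, 25 uM (its KM). NADPH-driven reaction ran 60 min at RT after 10 min compound preincubation; data scaled to 57 uM ketoconazole as 100% inhibition.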
# [10] = biological target: Cytochrome P450 3A4 (Homo sapiens) (UniProt P08684); experiment: qHTS Assay for Activators of Cytochrome P450 3A4 (AID 885); note: nearly all actives have a fitted effect of over 65% in size
# In short: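 Using 20nM recombinant human CYP3A4 in potassium phosphate (200mM), substrate Luciferin-PPXE at 25uM, luminescent luciferin detection followed a 60-min RT NADPH reaction; data scaled to 57 uM ketoconazole.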
# [11] = biological target: DNA dC->dU-editing enzyme APOBEC-3G (Homo sapiens) (UniProt Q9HC16); experiment: qHTS for inhibitors of Vif-A3G interactions: Validation (AID 588379)
# In short: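 Yellow fluorescence (Ex 488, Em 500-530) of Vif-coexpressing HeLa A3G-eYFP cells, scanned by Acumen cytometer, reports blocked A3G degradation. Cells plated at 700/well overnight at 37 deg C before compound addition, then a further overnight compound incubation at 37 deg C.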
# Chain of Cytochrome P450 2D6 (Homo sapiens) (P10635 whole entry, looked up): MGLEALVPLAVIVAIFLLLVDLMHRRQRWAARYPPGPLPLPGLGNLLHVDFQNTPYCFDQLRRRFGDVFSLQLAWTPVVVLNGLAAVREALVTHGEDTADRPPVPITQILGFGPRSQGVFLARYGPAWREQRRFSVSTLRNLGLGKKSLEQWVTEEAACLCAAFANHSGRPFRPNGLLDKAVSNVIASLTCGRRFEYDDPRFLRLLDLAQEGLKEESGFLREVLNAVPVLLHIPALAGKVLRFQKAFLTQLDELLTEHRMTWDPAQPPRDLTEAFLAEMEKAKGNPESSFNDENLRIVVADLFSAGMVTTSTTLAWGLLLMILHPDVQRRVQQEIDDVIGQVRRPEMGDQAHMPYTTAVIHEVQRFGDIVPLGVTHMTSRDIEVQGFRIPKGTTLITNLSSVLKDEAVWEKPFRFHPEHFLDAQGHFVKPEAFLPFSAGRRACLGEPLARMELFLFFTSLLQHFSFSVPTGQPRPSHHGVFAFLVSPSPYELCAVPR
# Chain of DNA dC->dU-editing enzyme APOBEC-3G (Homo sapiens) (Q9HC16 whole entry, looked up): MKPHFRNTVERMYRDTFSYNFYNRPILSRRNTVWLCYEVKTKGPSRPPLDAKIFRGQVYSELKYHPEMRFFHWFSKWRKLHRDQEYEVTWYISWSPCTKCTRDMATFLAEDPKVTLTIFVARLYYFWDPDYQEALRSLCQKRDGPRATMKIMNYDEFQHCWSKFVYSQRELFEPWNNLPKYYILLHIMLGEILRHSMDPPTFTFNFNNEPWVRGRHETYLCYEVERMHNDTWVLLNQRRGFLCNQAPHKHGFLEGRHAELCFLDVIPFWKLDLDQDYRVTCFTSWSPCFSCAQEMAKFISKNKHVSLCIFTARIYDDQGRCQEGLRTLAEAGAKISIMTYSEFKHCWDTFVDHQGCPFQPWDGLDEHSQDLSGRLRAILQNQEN
# Chain of Cytochrome P450 1A2 (Homo sapiens) (P05177 whole entry, looked up): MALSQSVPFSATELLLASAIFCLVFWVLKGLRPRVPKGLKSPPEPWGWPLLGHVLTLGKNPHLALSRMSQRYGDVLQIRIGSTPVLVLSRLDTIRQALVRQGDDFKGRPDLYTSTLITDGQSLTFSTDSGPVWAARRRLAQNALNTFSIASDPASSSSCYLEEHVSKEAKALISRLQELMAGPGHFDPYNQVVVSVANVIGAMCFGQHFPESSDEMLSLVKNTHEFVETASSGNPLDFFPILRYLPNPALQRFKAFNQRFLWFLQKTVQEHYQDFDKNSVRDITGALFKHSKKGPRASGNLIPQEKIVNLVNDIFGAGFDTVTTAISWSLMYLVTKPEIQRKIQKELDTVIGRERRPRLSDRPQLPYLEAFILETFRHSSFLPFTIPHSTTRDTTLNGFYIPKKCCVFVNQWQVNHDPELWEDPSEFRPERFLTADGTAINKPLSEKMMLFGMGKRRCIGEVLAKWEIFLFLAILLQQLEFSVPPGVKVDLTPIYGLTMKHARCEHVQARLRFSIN
# Chain of 3',5'-cyclic-AMP phosphodiesterase 4B (Homo sapiens) (Q07343 whole entry, looked up): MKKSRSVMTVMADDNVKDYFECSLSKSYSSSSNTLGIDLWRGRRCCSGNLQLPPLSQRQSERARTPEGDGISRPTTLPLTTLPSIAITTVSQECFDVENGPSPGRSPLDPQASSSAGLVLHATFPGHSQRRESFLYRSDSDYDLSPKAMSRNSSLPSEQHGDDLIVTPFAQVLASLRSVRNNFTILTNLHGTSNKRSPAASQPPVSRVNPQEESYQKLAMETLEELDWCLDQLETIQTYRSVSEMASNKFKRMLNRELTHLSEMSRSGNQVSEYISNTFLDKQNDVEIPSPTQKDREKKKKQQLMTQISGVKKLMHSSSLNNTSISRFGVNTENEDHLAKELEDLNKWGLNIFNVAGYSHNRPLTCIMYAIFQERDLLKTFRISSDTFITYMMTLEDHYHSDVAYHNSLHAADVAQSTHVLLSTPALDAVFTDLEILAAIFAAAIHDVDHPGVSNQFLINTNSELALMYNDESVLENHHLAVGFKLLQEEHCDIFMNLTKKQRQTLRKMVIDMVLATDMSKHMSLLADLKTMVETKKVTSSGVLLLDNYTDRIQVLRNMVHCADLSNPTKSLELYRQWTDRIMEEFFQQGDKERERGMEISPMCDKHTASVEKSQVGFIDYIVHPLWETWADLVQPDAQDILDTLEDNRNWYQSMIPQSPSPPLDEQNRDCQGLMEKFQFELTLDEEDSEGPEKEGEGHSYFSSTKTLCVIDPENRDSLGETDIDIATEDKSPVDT
# Chain of Glucocorticoid receptor (Homo sapiens) (P04150 whole entry, looked up, the tested form may be a part): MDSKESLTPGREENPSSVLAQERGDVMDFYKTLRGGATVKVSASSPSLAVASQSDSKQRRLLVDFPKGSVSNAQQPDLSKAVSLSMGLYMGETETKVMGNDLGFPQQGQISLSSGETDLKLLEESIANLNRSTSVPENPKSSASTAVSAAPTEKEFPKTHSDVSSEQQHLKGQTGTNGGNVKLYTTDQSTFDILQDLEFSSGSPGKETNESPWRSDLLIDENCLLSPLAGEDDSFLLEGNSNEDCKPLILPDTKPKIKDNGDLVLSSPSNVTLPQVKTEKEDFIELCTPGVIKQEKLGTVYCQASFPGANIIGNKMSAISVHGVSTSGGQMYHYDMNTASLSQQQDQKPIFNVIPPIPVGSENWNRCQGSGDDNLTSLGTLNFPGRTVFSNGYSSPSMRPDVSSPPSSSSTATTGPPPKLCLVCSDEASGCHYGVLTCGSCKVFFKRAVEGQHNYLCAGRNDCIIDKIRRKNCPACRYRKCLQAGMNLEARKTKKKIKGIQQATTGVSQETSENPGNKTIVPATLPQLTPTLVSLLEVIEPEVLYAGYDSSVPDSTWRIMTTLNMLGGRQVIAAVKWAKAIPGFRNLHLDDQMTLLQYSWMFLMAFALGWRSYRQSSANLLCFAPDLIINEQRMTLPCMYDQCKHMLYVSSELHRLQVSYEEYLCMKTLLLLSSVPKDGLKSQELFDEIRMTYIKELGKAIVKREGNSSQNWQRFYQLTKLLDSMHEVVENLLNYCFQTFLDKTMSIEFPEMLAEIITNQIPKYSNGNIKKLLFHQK
# Chain of Cytochrome P450 2C9 (Homo sapiens) (P11712 whole entry, looked up): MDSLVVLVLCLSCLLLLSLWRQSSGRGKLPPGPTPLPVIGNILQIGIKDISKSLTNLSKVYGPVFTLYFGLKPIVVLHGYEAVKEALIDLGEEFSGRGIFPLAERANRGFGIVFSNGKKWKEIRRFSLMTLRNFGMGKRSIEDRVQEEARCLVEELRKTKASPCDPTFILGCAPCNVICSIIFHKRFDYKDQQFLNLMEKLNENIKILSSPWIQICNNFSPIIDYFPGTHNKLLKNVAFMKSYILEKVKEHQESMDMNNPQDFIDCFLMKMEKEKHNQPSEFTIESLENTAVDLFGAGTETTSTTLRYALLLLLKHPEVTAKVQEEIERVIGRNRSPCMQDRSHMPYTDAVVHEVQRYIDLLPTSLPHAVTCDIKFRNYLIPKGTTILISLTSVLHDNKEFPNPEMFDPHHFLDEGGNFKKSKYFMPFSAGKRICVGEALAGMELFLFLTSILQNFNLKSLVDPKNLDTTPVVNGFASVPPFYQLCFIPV
# Chain of Cytochrome P450 3A4 (Homo sapiens) (P08684 whole entry, looked up): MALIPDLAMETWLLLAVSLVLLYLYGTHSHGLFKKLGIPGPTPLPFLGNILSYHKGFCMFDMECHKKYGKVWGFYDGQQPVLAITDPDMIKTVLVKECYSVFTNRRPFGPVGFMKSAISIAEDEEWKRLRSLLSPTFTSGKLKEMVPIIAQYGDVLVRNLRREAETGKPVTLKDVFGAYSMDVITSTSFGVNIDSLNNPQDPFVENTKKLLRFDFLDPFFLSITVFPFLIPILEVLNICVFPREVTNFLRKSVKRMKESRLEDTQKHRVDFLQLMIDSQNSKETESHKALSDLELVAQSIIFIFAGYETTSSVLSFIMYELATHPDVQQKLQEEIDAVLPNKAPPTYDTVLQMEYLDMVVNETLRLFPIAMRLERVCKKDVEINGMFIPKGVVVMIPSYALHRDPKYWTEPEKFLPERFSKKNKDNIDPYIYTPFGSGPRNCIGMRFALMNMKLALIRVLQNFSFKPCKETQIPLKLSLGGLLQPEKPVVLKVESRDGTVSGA
# Chain of Cytochrome P450 2C19 (Homo sapiens) (P33261 whole entry, looked up): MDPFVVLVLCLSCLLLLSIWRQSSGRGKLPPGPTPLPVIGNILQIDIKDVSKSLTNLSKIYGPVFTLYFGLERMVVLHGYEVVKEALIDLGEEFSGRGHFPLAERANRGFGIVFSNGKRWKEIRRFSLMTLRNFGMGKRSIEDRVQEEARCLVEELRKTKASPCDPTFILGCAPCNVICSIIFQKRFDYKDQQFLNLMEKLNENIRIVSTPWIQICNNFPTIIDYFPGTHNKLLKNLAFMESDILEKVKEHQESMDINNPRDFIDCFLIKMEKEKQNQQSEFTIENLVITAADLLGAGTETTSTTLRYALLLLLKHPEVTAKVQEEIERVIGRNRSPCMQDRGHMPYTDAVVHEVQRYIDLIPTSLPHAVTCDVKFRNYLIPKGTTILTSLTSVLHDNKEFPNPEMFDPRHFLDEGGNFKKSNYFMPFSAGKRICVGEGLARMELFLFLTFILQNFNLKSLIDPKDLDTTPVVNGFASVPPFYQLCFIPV
SMILES,Potency [1],Potency [2] [µM],Potency [3] [µM],Potency [4],Potency [5],Potency [6],Potency [7],Potency [8],Potency [9],Potency [10],outcome [11]
O[C@@H]1[C@@H]2c3cc4c(cc3CN3CCC(=C[C@@H]1O)[C@H]23)OCO4,15.8 µM (active),> 20.6,> 20.6,inactive,inactive,–,–,–,–,–,–
COc1ccccc1C[C@@H](Cc1nc2ccccc2[nH]1)c1nc2ccccc2[nH]1,10 µM (active),> 46,> 46,inactive,inactive,12.6 µM (active),0.01 µM (active),1.58 µM (active),–,–,–
COc1ccc2c(=O)cc(-c3ccc(O)cc3)oc2c1,0.0794 µM (active),> 46,> 46,inactive,inactive,6.31 µM (active),–,7.94 µM (active),3.16 µM (active),inactive,inactive
O=C(CCc1ccc(O)cc1)c1c(O)cc(O)cc1O[C@@H]1O[C@@H](CO)[C@@H](O)[C@@H](O)[C@H]1O,inactive,> 46,> 46,inactive,inactive,31.6 µM (active),inactive,–,–,–,–
COc1cc(O)c2c(=O)cc(-c3ccccc3)oc2c1,0.0251 µM (active),> 46,> 46,inactive,–,–,inactive,0.398 µM (active),10 µM (active),inactive,inactive
C[C@H]1[C@H](C)CC[C@@]2(C(=O)O)CC[C@]3(C)C(=CC[C@H]4[C@@]5(C)C[C@@H](O)[C@H](O)[C@@](C)(CO)[C@@H]5CC[C@@]43C)[C@@H]12,inactive,> 46,> 46,inactive,inactive,inactive,inactive,inactive,–,–,–
O=c1cc(-c2ccccc2O)oc2c1ccc1ccccc12,0.501 µM (active),> 46,> 46,inactive,inactive,inactive,inactive,–,–,inactive,inactive
C=CC1=C(C)C2=Cc3c(C=C)c(C)c4[n]3[Sn+2][n]3c(c(C)c(CCC(=O)O)c3=CC3=NC(=C4)C(C)=C3CCC(=O)O)=CC1=N2,39.8 µM (active),> 46,> 46,1 µM [activator] (active),–,–,1.26 µM (active),–,–,–,inactive
Cn1ccc(O)c(C#N)c1=O,inactive,> 46,> 46,inactive,inactive,inactive,inactive,inactive,inactive,–,inactive
COc1cccc(-c2cc(=O)c3cc(O)ccc3o2)c1,1.58 µM (active),> 46,> 46,inactive,inactive,–,inactive,25.1 µM (active),15.8 µM (active),inactive,inactive
CN1CCc2cc3c(cc2C(=O)Cc2ccc4c(c2C1)OCO4)OCO3,39.8 µM (active),> 46,> 46,inactive,–,inactive,0.0501 µM (active),10 µM (active),–,inactive,inactive
C[C@@H]1C(=O)O[C@@H]2C[C@@]34[C@H]5C[C@@H](C(C)(C)C)[C@@]36[C@@H](OC(=O)[C@@H]6O)O[C@]4(C(=O)O5)[C@@]12O,inactive,> 46,> 46,inactive,–,–,–,–,–,–,–
